Laboratory results from the supplement of paper PMC10646978.
± gives the standard deviation.

Assays:
Conditions in all cases: modulator concentration 10 µM
[1] = test system: RAW-Dual (murine macrophage reporter line); experiment: NF-kB reporter (SEAP) activity fold change vs agonist alone; higher = enhanced NF-kB activity
Summary of the method: (§1)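 RAW-Dual murine macrophage reporter cells were plated at 50 000 per well in 384-well plates, pin-transferred compound to 10 μM final, and pre-incubated for 1 hour at 37 °C before a PRR agonist was added and the cells incubated overnight. NF-κB activity was read from supernatant SEAP with QUANTI-Blue at 620 nm absorbance, and IRF activity from Lucia luciferase with QUANTI-Luc by luminescence. Each signal was expressed as fold change by dividing by the mean agonist-only control on the same plate. Two replicate plates were averaged, with errors obtained by propagation.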

[2] = test system: RAW-Dual (murine macrophage reporter line); experiment: IRF reporter (Lucia luciferase) activity fold change vs agonist alone; higher = enhanced IRF activity
Summary of the method: as §1

[3] = test system: RAW-Dual (murine macrophage reporter line); experiment: viability score (confluency relative to resting cells, overnight) (fraction); higher = more viable, active = viable (0.7 or more)
Summary of the method: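 Two confluency masks, generated with IncuCyte software over all imaged wells, were applied to IncuCyte images of RAW-Dual macrophages. The cells, in 384-well plates, had been exposed overnight to 10 μM final compound. The viability score is confluency as a fraction of resting cells, and a compound met the cutoff only with both masks above 70% of resting cells.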

[4] = agonist: CpG ODN 1826 0.5 ug/mL

| Compound | NF-kB reporter [1, 4] | NF-kB reporter ([1]; agonist: LPS 0.1 ug/mL) | NF-kB reporter ([1]; agonist: MPLA […]) | IRF reporter ([2]; agonist: 3'3'-cGAMP 10 ug/mL) | IRF reporter ([2]; agonist: LPS 0.1 ug/mL) | IRF reporter ([2]; agonist: MPLA […]) | viability score [3] |
| --- | --- | --- | --- | --- | --- | --- | --- |
| c1cncc(CSc2ccc(-c3ccncc3)nn2)c1 | 0.532 ± 0.17 | 0.711 ± 0.071 | 0.919 ± 0.062 | 0.53 ± 0.037 | 0.647 ± 0.079 | 0.58 ± 0.13 | 0.892 (active) |
| O=C(NN=Cc1ccc([N+](=O)[O-])s1)c1ccc(Br)cc1 | 0.968 ± 0.083 | 0.858 ± 0.082 | 0.96 ± 0.09 | 0.395 ± 0.068 | 1.18 ± 0.2 | 1.14 ± 0.28 | 0.996 (active) |
| CCCC(=O)Nc1ncnc2c1ncn2[C@@H]1O[C@@H]2OP(=O)([O-])OC[C@H]2[C@H]1OC(=O)CCC [Prestw-813] | 1.27 ± 0.12 | 1.14 ± 0.079 | 1.14 ± 0.12 | 0.991 ± 0.056 | 1.41 ± 0.14 | 1.21 ± 0.16 | 1 (active) |
| O=C(NCCCO)C(=O)Nc1ccccc1F | 0.815 ± 0.07 | 0.894 ± 0.045 | 1 ± 0.099 | 0.968 ± 0.062 | 1.39 ± 0.08 | 1.46 ± 0.14 | 1 (active) |
| CCOc1ccc(CC(=O)NC2(c3nc(-c4ccccc4)no3)CCCCC2)cc1OCC | 0.697 ± 0.031 | 1.02 ± 0.095 | 0.93 ± 0.058 | 1.03 ± 0.049 | 1.24 ± 0.32 | 1.3 ± 0.37 | 0.979 (active) |
| O=C(NCCC(CCO)c1ccccc1)Nc1c(F)cccc1F (stereo not drawn) | 0.929 ± 0.078 | 1.02 ± 0.11 | 0.898 ± 0.041 | 0.972 ± 0.059 | 1.05 ± 0.084 | 0.978 ± 0.075 | 0.98 (active) |
| COc1ccccc1OCC(O)COC(N)=O (stereo not drawn) | 1.56 ± 0.26 | 1.28 ± 0.17 | 0.938 ± 0.058 | 0.93 ± 0.041 | 1.49 ± 0.15 | 1.21 ± 0.12 | 0.985 (active) |
| C[C@H](Cc1cc2c(c(C(N)=O)c1)N(CCCO)CC2)NCCOc1ccccc1OCC(F)(F)F | 1.2 ± 0.2 | 1.09 ± 0.29 | 1.03 ± 0.057 | 0.732 ± 0.058 | 1.05 ± 0.26 | 0.893 ± 0.2 | 0.998 (active) |
| CC#CCn1c(N2CCCC(N)C2)nc2c1c(=O)n(Cc1nc(C)c3ccccc3n1)c(=O)n2C (stereo not drawn) | 0.931 ± 0.24 | 1.08 ± 0.085 | 0.972 ± 0.065 | 0.925 ± 0.033 | 1.23 ± 0.15 | 1.39 ± 0.13 | 0.988 (active) |
| O=C(Nc1ccc(Cl)cc1)C(Sc1ccccc1)c1ccccc1 (stereo not drawn) | 0.994 ± 0.11 | 1.02 ± 0.1 | 0.926 ± 0.065 | 0.989 ± 0.037 | 1.38 ± 0.26 | 1 ± 0.081 | 1.02 (active) |
| O=C(NCCOc1cccc2cccnc12)c1c(F)cccc1F | 0.911 ± 0.088 | 1.01 ± 0.13 | 0.859 ± 0.049 | 0.961 ± 0.048 | 1.01 ± 0.1 | 1.05 ± 0.31 | 1.01 (active) |
| COc1cc2c(Nc3ccc(Br)cc3F)ncnc2cc1OCC1CCN(C)CC1 | 0.825 ± 0.04 | 1.01 ± 0.11 | 1.11 ± 0.094 | 0.975 ± 0.048 | 1.11 ± 0.17 | 1.29 ± 0.35 | 0.91 (active) |
| COc1ccccc1OCC(O)CN1CCN(CC(=O)Nc2c(C)cccc2C)CC1 (stereo not drawn) | 0.99 ± 0.087 | 0.943 ± 0.089 | 1.06 ± 0.056 | 0.967 ± 0.092 | 0.996 ± 0.061 | 0.936 ± 0.078 | 1 (active) |
| O=C(C(c1ccccc1)c1ccccc1)N1CCC(n2nccn2)CC1 | 1 ± 0.054 | 1.09 ± 0.13 | 0.904 ± 0.063 | 0.989 ± 0.053 | 1.25 ± 0.078 | 1.16 ± 0.12 | 0.999 (active) |
